# Experimental data reported in PubChem BioAssay (NCI).
# About 83,000 compounds went through this panel and 20% of them were active in at least one assay; those are over-represented in the sample as a whole.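 Growth was measured after 48 h exposure to one concentration of compound in 96-well plates. Values under 10 count as active.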 Values without a mark were called inactive. The source made the active and inactive calls.
# Legend:
# Assay in all cases: NCI-60 one-dose screen, 48 h (100 = growth as untreated, 0 = no growth, -100 = all killed)
# Details in all cases: 10 µM unless noted
# [1] = system: NCI-H23 lung
# [2] = system: NCI-H226 lung
# [3] = system: NCI-H322M lung
# [4] = system: HOP-62 NSCLC
# [5] = system: NCI-H460 lung
# [6] = system: HOP-92 NSCLC
# [7] = system: NCI-H522 lung
# [8] = system: A549/ATCC NSCLC
# [9] = system: 786-0 renal
# [10] = system: COLO 205 colon
# [11] = system: DU-145 prostate
# [12] = system: K-562 leukemia
# [13] = system: MALME-3M melanoma
# [14] = system: MDA-MB-231 breast
# [15] = system: RXF 393 renal
# [16] = system: SF-268 CNS
# [17] = system: SF-295 CNS
# [18] = system: SF-539 CNS
# [19] = system: UACC-257 melanoma
# [20] = system: M14 melanoma
SMILES,growth [1],growth [2],growth [3],growth [4],growth [5],growth [6],growth [7],growth [8],growth [9],growth [10],growth [11],growth [12],growth [13],growth [14],growth [15],growth [16],growth [17],growth [18],growth [19],growth [20]
O=C1Nc2ccccc2C2c3cccn3-c3ccccc3CN12 (stereo not given),70.6%,78.2%,91.5%,34.5%,43.7%,29.7%,-7.83% (active),34.4%,66.3%,39.5%,84.8%,12.4%,52%,39.2%,59.8%,75.1%,59.8%,55.1%,57.3%,20.2%
CC12CC=CCC1CCC1C2CCC2(C)C(c3ccc(=O)oc3)CCC12O (stereo not given),-44.2% (active),-90.6% (active),-19.9% (active),-65.2% (active),-70.4% (active),1.77% (active),-19.9% (active),-37.7% (active),-42.4% (active),-43.6% (active),-98% (active),3.02% (active),-51.8% (active),-4.41% (active),-46.5% (active),-62.2% (active),-36.7% (active),-93.7% (active),-52.8% (active),-28% (active)
COc1ccc(/C=C\c2cc(OC)c(OC)c(OC)c2)cc1OCC(=O)Nc1nc2ccc(OC(F)(F)F)cc2s1,35.6%,74.2%,73.6%,53.7%,12.4%,55.9%,15.8%,66.5%,92.6%,106%,6.56% (active),22.9%,26.4%,36.7%,26.4%,45.8%,40.8%,14%,58.7%,11.5%
COc1ccc(Nc2ccnc3cc(Cl)ccc23)cc1CN(CCCl)CCCl,-46.7% (active),22.9%,-34% (active),-38.8% (active),-18.2% (active),-39% (active),-47.6% (active),1.03% (active),-53.3% (active),-37.1% (active),-26.4% (active),0.691% (active),-85.3% (active),0.96% (active),-72.3% (active),-29.3% (active),-24.8% (active),-75.8% (active),-39.1% (active),-58.4% (active)
O=C(c1cccc(O)c1O)c1cn(Cc2ccc(F)cc2)c2cccc(O)c12,47.8%,61.5%,37.9%,31%,11.4%,-9.9% (active),-36.5% (active),30.5%,31.2%,50.3%,36.2%,22.1%,58.9%,39.1%,70%,26.3%,41.9%,13.8%,34.4%,-64.3% (active)
CC(=O)O[C@H]1C(=O)[C@@]2(C)[C@H]([C@H](OC(=O)c3ccccc3)[C@]3(O)C[C@H](OC(=O)[C@H](OC(=O)OC[C@H]4COC(C)(C)O4)[C@@H](NC(=O)c4ccccc4)c4ccccc4)C(C)=C1C3(C)C)[C@]1(OC(C)=O)CO[C@@H]1C[C@@H]2O,21.6%,55.5%,14.9%,21.7%,4.16% (active),53.4%,5.12% (active),12.5%,20.2%,-15.1% (active),5.18% (active),11.6%,27.2%,-4.56% (active),-7.11% (active),29.7%,-6.58% (active),-13.3% (active),48.3%,-19% (active)
CCOP(=O)(Nc1ccc2c(c1)/C(=N/NC(N)=S)c1ccccc1-2)OCC,99%,97.6%,132%,117%,104%,96.1%,95.4%,99.5%,104%,96.3%,102%,103%,139%,59.7%,90.1%,98%,116%,84.7%,113%,108%
CCCCC1(CCC)C(=O)NC(=S)NC1=O,100%,106%,112%,99.6%,108%,71.4%,81.7%,125%,93.8%,112%,119%,121%,119%,113%,195%,107%,102%,94.9%,131%,106%
